# Anthrax LF inh2 = inhibitors of Bacillus anthracis lethal factor protease. inhibition, % at 10 µM. multiplex microsphere protease cleavage assay, LF. AID 588501. hit rate 0.12% among 360,000; also: plate controls were buffer without enzyme for full effect and enzyme alone for no effect
# Target sequence (P15917 whole entry, looked up): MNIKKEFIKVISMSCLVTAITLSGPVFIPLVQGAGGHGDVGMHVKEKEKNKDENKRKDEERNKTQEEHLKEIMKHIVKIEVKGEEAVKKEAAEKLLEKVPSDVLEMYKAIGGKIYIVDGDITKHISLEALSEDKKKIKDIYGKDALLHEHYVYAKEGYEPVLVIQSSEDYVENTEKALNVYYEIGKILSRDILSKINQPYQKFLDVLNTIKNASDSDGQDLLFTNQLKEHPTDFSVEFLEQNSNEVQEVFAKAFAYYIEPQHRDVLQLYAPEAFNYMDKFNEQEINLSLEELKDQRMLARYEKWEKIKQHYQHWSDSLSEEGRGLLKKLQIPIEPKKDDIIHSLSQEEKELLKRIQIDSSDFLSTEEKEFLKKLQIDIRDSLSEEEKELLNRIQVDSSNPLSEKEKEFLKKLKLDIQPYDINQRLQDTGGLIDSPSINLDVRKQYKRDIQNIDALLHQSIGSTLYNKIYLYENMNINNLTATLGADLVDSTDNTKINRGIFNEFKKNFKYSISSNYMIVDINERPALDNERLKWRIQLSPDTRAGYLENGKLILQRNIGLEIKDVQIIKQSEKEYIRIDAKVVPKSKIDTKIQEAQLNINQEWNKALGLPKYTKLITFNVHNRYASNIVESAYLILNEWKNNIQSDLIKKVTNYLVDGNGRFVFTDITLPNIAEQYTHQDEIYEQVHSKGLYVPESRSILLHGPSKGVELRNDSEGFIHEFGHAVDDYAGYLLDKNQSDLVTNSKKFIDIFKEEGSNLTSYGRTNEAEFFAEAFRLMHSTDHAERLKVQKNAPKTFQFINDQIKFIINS
# Autofluor counter = counter-screen for toxin protease inhibitors: compound fluorescence. fluorescence intensity (test concentration not listed). hit rate 3.1% among 360,000. compound autofluorescence counterscreen, microsphere flow cytometry; hits give high values; in the data active = fluorescence intensity above about 16000; inconclusive = no clear call, values can overlap the other calls
# BoNT F protease = inhibitors of Botulinum neurotoxin F light chain protease; Multiplex microsphere protease cleavage assay, flow cytometry; inhibition, % at 10 µM; hit rate 0.22% among 360,000; in the data active = inhibition above about 35%, passing the limit was not always enough; inconclusive = no clear call, values can overlap the other calls; also: plate controls were buffer without enzyme for full effect and enzyme alone for no effect
# BJeLR viability = BJeLR cell viability loss | BJeLR (HRASV12) viability, CellTiter-Glo ATP luminescence, 48 h | hit rate 0.17% among 300,000 | AID 1554 | inhibition, % (no concentration beside the values); in the data active = inhibition above about 50%; inconclusive = no clear call, values can overlap the other calls
# BoNT A protease = blocks Botulinum neurotoxin A light chain protease; multiplex microsphere protease substrate cleavage, flow cytometry; inhibition, % at 10 µM; hit rate 0.17% among 360,000; also: plate controls were buffer without enzyme for full effect and enzyme alone for no effect
# 3CLpro inhibitor = SARS-CoV 3CLpro protease inhibition | P0C6X7 | AID 1706 | hit rate 0.14% among 290,000 | inhibition, % at 6 µM | recombinant SARS-CoV 3CLpro, quenched FRET peptide cleavage; in the data active = inhibition above about 12%
# * marks the source's active call; other numbers are inactive results; ? = inconclusive; · = no result given. The list is not random: actives were taken first. Their share in the collection is about 3.6%. Rule as the data show it, unless noted: active = inhibition above about 30%; inconclusive = no clear call, values can overlap the other calls; inactive = below that.
SMILES,Anthrax LF inh2,Autofluor counter,BoNT F protease,BJeLR viability,BoNT A protease,3CLpro inhibitor
Cc1ccc(/C=N/NC(=O)Cc2c(F)cccc2Cl)s1,-1,4853,1,1,-1,-9
c1ccc(CSc2nnc(-c3cccs3)n2Cc2ccco2)cc1,-1,20965*,-7,3,-5,3
CC(C)OC(=O)c1cc2ccccc2[nH]1,3,21156*,-4,5,-5,-2
CCOC(=O)C1=C(C)N(CCCC(=O)O)C(=O)NC1c1ccc(Cl)cc1 (configuration not stated),-6,3777,-2,1,-1,3
CCCCCCn1c(CN2CCN(Cc3ccccc3)CC2)nc2c1c(=O)n(C)c(=O)n2C,-1,20131*,-3,-1,-1,7
Nc1nonc1C(=O)NCCN=Cc1cc(Cc2ccccc2)cc(Br)c1O,-1,17444*,-7,1,-4,1
CC(C)(C)C(=O)c1c(N)[nH]c(C(=O)c2ccccc2)c1-c1ccc(Br)cc1,4,6129,-7,·,-1,·
COc1ccc(C2=NN(C)C(=NCc3ccccc3)SC2)cc1,-4,24219*,-5,2,-2,0
CCN(CC)c1ccc(/C=C2\CCC(/C=C(\C#N)C(=O)Nc3ccccc3F)=C2N2CCOCC2)cc1,9,3080,-18,14,40*,1
CC(C)Oc1cccc(C(=O)NC(=S)Nc2ccc(Cl)c(C(=O)O)c2)c1,-2,23433*,1,-10,-1,3
O=C(Cn1cnc2ccccc2c1=O)OCCCCN1C(=O)c2ccccc2C1=O,-4,23990*,-5,2,-2,-6
CCN1CCCC1CNC(=O)C1CCN(Cc2nc(-c3cccc(Br)c3)oc2C)CC1 (configuration not stated),-2,18142*,4,-7,2,-6
CCc1sc(NC(C)=O)nc1-c1ccccc1,0,2022,0,-7,1,6
Cc1ccc(NC(=O)CC2(CC(=O)O)CCCC2)cc1,11,4216,33,0,0,3
CCn1nnc(-c2ccccc2NS(=O)(=O)c2ccc(S(=O)(=O)N(C)C3CCCCC3)cc2)n1,-6,4322,-6,-3,0,2
CC(C)(C)c1cccc(Oc2nn[nH]n2)c1,-5,7873,-4,1,-1,-2
COCCn1c(SCc2csc(-c3ccccc3)n2)nc2ccccc21,-1,22786*,-6,4,?,-3
Cc1cc(C)c(-c2cc(C(F)(F)F)no2)c(=O)[nH]1,0,17034*,-5,-4,?,-2
Cn1c(=O)n(C)c2cc(S(=O)(=O)N3CCCCC3)ccc21,0,3054,13,-11,0,-9
COC(=O)c1sc(=S)n(-c2cccc(Cl)c2)c1N,-2,26583*,-11,-2,-9,4
COc1ccccc1C/C(N)=N/OC(=O)COc1cccc2ccccc12,-12,21885*,1,1,4,2
CC1CCCN(C(=O)CSc2cnc3ccccc3n2)C1 (configuration not stated),-1,19588*,-4,-11,0,5
CCCn1c(SCC(=O)N2CCCc3ccccc32)nc2c1c(=O)n(C)c(=O)n2C,-4,21086*,-5,·,-2,3
NS(=O)(=O)c1ccc(N/C=C\C(=O)c2ccc(F)cc2)cc1,-4,3191,-6,-22,-1,-2
CC(Sc1nc2ccccc2o1)C(=O)O (configuration not stated),-1,20941*,-2,11,-2,5
SMILES,Anthrax LF inh2,Autofluor counter,BoNT F protease,BJeLR viability,BoNT A protease,3CLpro inhibitor
CN(C)CC#CCC(O)(c1ccccc1)C1CCCC1 (configuration not stated),0,23845*,-3,7,-1,-2
N#Cc1ccc(S(=O)(=O)N2CCc3[nH]c4ccc(F)cc4c3C2)cc1,-9,3410,?,3,-3,2
COC(=O)c1sccc1-c1ccc(C(=O)Nc2cccnc2)o1,-9,21993*,2,-2,2,-2
CCCc1cc(C(=O)OC)c(NC(=O)CCCC(=O)O)s1,3,4683,-2,-2,0,1
CCCn1nnc(NC(=O)C(C)C)n1,-14,3617,?,-7,?,1
Cc1ccc(CNC(=O)NC2CCCCC2)cc1,3,4441,-4,0,0,3
CCOc1ccc(C(C)=O)cc1COC(=O)CNC(=O)C12CC3CC(CC(C3)C1)C2,5,3866,-4,·,0,·
Cc1noc(C)c1S(=O)(=O)N(CC(=O)NC(C)c1ccccc1)c1ccc(C(C)C)cc1 (configuration not stated),-3,5958,-8,-2,-2,-5
COC(=O)c1cc2occc2n1Cc1ccc(Cl)cc1,-6,22264*,-1,-1,1,-5
CCC(=O)NC(C)C(c1cccs1)N1CCN(c2ccccc2)CC1 (configuration not stated),-2,5467,-2,-18,2,5
Cc1ccc(N2C(=O)CSC23C(=O)Nc2ccccc23)cc1 (configuration not stated),-6,?,-10,4,0,1
Cc1cc2occ(CC(=O)Nc3nccs3)c2cc1C(C)C,-2,22242*,2,-5,?,1
COc1ccc(CNc2oc(C)nc2C#N)cc1,1,20862*,-4,-13,?,-3
CC(C)Cn1c(=O)c(C(=O)Nc2ccccc2S(N)(=O)=O)c(O)c2ccccc21,-1,11555,-4,5,0,-8
OCCNc1nc(C2CC2)nc2c1nnn2Cc1ccccc1Cl,0,23293*,-2,2,?,-2
CCn1c(SCC(=O)N2CCCCC2)nnc1-c1ccc(S(=O)(=O)N2CCN(C)CC2)cc1,0,16315*,3,3,1,-1
Cc1ccc(C(=O)COC(=O)C2C3C=CC(C3)C2C(=O)OCC(=O)c2ccc(C)c(C)c2)cc1C (configuration not stated),-10,22921*,-4,5,?,3
O=C(N1CCN(c2cccc(Cl)c2)CC1)C1(S(=O)(=O)c2ccc(Cl)cc2)CC1,-1,3795,10,-11,0,3
O=C(Cc1ccccc1F)Nc1cc(S(=O)(=O)N2CCOCC2)ccc1N1CCCC1,3,3023,-3,·,0,·
Cc1ccc(S(=O)(=O)c2c(C)cc(C)nc2Cl)c(C)c1,0,22797*,-2,4,?,-2
